The assay is described as follows: NCI Yeast Anticancer Drug Screen. Data for the cln2 rad14 strain (AID 165).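 Further: 0% = growth equal to vehicle treated cultures.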 As to conditions: S. cerevisiae cln2 rad14 strain, stronger effect = higher value. The method, then: Growth inhibition of yeast strains with defined genetic alterations is measured as a screen for potential anti-cancer activity. Selected strains with alterations in DNA damage repair or cell cycle control were exposed to compounds and growth inhibition was measured relative to vehicle treated controls. The strain used in this assay is cln2 rad14

The mark [1] stands for this setting: at 5.0 µM (retest, dose inferred, filed as 0.5).
[2] abbreviates: at 50.0 µM (retest, dose inferred, filed as 5.0).

The panel holds about 79,000 compounds, 15% with a hit somewhere; the sample as a whole holds those more often. A number with no mark means an inactive call. Active and inactive are the calls of the source. No stated cut-off is given here; in the data, active means growth inhibition above about 70%; inactive means the rest.

On to `O=C1C(Cl)C(c2cc(Br)cc(Br)c2O)N1n1cnc2ccccc2c1=O` (configuration not stated), for which the growth inhibition was -16% under setting [1], 87% (active) under setting [2] and 59.2% (at 50.0 µM).

Turning to `C=CC1(C)CCC2C(=CCC3C2(C)CC(O)C(O)C3(C)COC2OC(CO)C(O)C(O)C2O)C1` (configuration not stated), the growth inhibition reads like this: under setting [1], 1%; under setting [2], 99% (active); (at 50.0 µM) 90.5% (active).

For the compound `CCCC(=O)NCCNC(=O)CCC`, the growth inhibition is, setting by setting: under setting [1], -50%; under setting [2], -62%; (at 50.0 µM) 45.8%.

Consider `CC1(C)CC(=O)C2=C(C1)OC1=C(CC(C)(C)CC1=O)C2c1ccccc1[N+](=O)[O-]` (configuration not stated), for which the growth inhibition by setting is: under setting [1], 23%; under setting [2], 41%; (at 50.0 µM) -7.3%.

Regarding `O=C(Nc1cc(Cl)cc(Cl)c1)C(F)(F)F`, the growth inhibition was 9% under setting [1], 99% (active) under setting [2] and 92.4% (active) (at 50.0 µM).

As to `ClCc1ccc2oc3ccccc3c2c1`, the growth inhibition by setting is: under setting [1], -1%; under setting [2], -8%; (at 50.0 µM) 43.5%.

Turning to `COc1ccc(C2=CCC3C4CC=C5CC(O)CCC5(C)C4CCC23C)s1` (configuration not stated), the growth inhibition is -3% under setting [1], 18% under setting [2] and 53.5% (at 50.0 µM).

For `COC(=O)/C=C1/OC(c2ccccc2)=C(Br)C1=O`, the growth inhibition by setting is: under setting [1], -6%; under setting [2], -6%; (at 50.0 µM) 88.3% (active).

For the compound `COC(=O)CCCCCCCCCCC(=O)O`, the growth inhibition under setting [1] is -9%, the growth inhibition under setting [2] is -4% and the growth inhibition (at 50.0 µM) was -4.75%.

With `NC(=O)NNC(=O)NNC(N)=O`, the growth inhibition was -1% under setting [1], 3% under setting [2] and 70.8% (active) (at 50.0 µM).

In the case of `C1=C(c2ccccc2)[P+](c2ccccc2)(c2ccccc2)C=C(c2ccccc2)[P+]1(c1ccccc1)c1ccccc1`, the growth inhibition under setting [1] was 44%, the growth inhibition under setting [2] is 98% (active) and the growth inhibition (at 50.0 µM) was 98.2% (active).

Turning to `N=C(N)SC1c2ccccc2-c2ccc(N)cc21` (configuration not stated), the growth inhibition by setting is: under setting [1], -4%; under setting [2], 81% (active); (at 50.0 µM) 96.8% (active).

Turning to `Fc1cccc(CSc2ncnc3c2ncn3C2CCCS2)c1` (configuration not stated), the growth inhibition is, setting by setting: under setting [1], 26%; under setting [2], 87% (active); (at 50.0 µM) 82% (active).

On to `COc1ccc2c(C)cc(N/N=C(\C)c3ccccn3)nc2c1`, for which the growth inhibition reads like this: under setting [1], -6%; under setting [2], 28%; (at 50.0 µM) 99.5% (active).
